Assay [1] in a line: qHTS RealTime-Glo MT Cell Viability Assay in HEK293 cells - 0 hour (AID 1224880). Note: top concentration of the series differs between compounds; nearly all actives have a fitted effect of over 45% in size. Summed up:
(§1)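 Kinetic, non-lysing viability readout. Seed HEK293 (600/well) with reagent, incubate 5 h at 37 C/5% CO2, pin 23 nL compound in DMSO, incubate at 37 C, read luminescence at 0, 8, 16, 24, 32, 40 h.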

Assay [2] in a line: A CellTox Green Cytotoxicity Assay to monitor cytotoxicity in HEK293 cells - 32 hour (AID 1224881). Note: nearly all actives have a fitted effect of over 40% in size. Note: potency is the fitted concentration of half-maximal effect. The gist of the method:
(§2)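 Real-time, in one plate: 600 HEK293 cells/well with dead-cell DNA dye, pinned compound after 5 h, 37 C incubation over 40 h; viable cells give no appreciable fluorescence.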

Assay [3] is described as follows: A CellTox Green Cytotoxicity Assay to monitor cytotoxicity in HepG2 cells - 0 hour (AID 1224882). Note: nearly all actives have a fitted effect of over 35% in size. Summed up:
(§3)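 Cytotoxicity was tracked as dead-cell DNA fluorescence in HepG2 cells treated with test compounds at 37 C; each time-point value comes from one kinetic series spanning 0, 8, 16, 24, 32 and 40 h.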

Assay [4] in a line: A CellTox Green Cytotoxicity Assay to monitor cytotoxicity in HEK293 cells - 8 hour (AID 1224884). Note: nearly all actives have a fitted effect of over 35% in size. The gist of the method: as §2
Assay [5] is described as follows: qHTS RealTime-Glo MT Cell Viability Assay in HepG2 cells - 16 hour (AID 1224885). Note: nearly all actives have a fitted effect of over 50% in size. Summed up:
(§4)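 Real-time, nonlytic viability: 600 HepG2 cells/well mixed with NanoLuc enzyme plus prosubstrate; 5 h settle, compound (DMSO) added by pintool; luminescence monitored over 40 h at 37 C.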

Assay [6] can be described thus: qHTS RealTime-Glo MT Cell Viability Assay in HepG2 cells - 0 hour (AID 1224889). Note: nearly all actives have a fitted effect of over 50% in size. Summed up:
as §4
Background: Quantitative high-throughput screening tests each substance at several concentrations.

Assay [7] can be described thus: A CellTox Green Cytotoxicity Assay to monitor cytotoxicity in HepG2 cells - 8 hour (AID 1224890). Note: nearly all actives have a fitted effect of over 45% in size. The gist of the method:
as §3

The nature of assay [8]: qHTS assay to identify small molecule antagonists of the estrogen receptor alpha (ER-alpha) signaling pathway using the BG1 cell line in the presence of 0.1 nM 17-beta-estradiol - cell viability counter screen (AID 1259241). Note: nearly all actives have a fitted effect of over 40% in size. The gist of the method: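 Cytotoxicity counter-screen: live-cell protease activity measured by fluorescence (30 min reagent step) in the same wells. Cells were VM7Luc4E2 with endogenous ER-alpha and ERE-driven luciferase, treated 22 hr at 37C alongside 0.1 nM 17beta-estradiol final.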

A short description of assay [9]: qHTS assay to identify small molecule antagonists of the androgen receptor (AR) signaling pathway using the MDA cell line in the presence of 0.5 nM R1881 - cell viability counter screen (AID 1259242). Note: nearly all actives have a fitted effect of over 45% in size. The gist of the method: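 Cells seeded at 3,000/well and allowed 5 hr at 37C, 0% CO2 before compound transfer and R1881 (0.5 nM final) addition; 16 hr later, live-cell protease fluorescence indicated cytotoxicity.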

The target of assay [10] is Estrogen receptor (Homo sapiens) (UniProt P03372). Kind of assay: qHTS assay to identify small molecule antagonists of the estrogen receptor alpha (ER-alpha) signaling pathway using the BG1 cell line in the presence of 0.1 nM 17-beta-estradiol (AID 1259244). Note: nearly all actives have a fitted effect of over 50% in size. The gist of the method:
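Luciferase signal from VM7Luc4E2 ERE-reporter cells, co-dosed with test compound and 0.1 nM final 17beta-estradiol for 22 h, read with ONE-Glo.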

Assay [11] can be described thus: qHTS assay to identify small molecule HDAC inhibitors - cell viability counter screen (AID 1259365). Note: series mostly up to about 92 µM; nearly all actives have a fitted effect of over 50% in size. Summed up:
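CellTiter-Glo luminescence (30 min, room temperature) reported viability after a 2 h compound exposure at 37 C. Cells: wild-type HCT-116, 1,500 per well, seeded the night before.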

Assay [12] is described as follows: qHTS assay to identify small molecule agonists of the sonic hedgehog signaling (Shh) pathway - cell viability counter screen (AID 1259366). Note: nearly all actives have a fitted effect of over 50% in size. Summed up:
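Cytotoxicity counter screen: CellTiter-Fluor reagent added after 23 h compound exposure, then 1 h at 37C and fluorescence read. Cells were 3T3 Gli1-Luc, seeded 2,000 per well and dosed 4 h post-plating.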

Assay [13] can be described thus: qHTS assay to identify small molecule antagonists of the sonic hedgehog signaling (Shh) pathway - cell viability counter screen (AID 1259367). Note: nearly all actives have a fitted effect of over 55% in size. Summed up:
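CellTiter-Fluor signal in conditioned medium-stimulated 3T3 Gli1-Luc cells, 23 hr compound exposure, 37C.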

A short description of assay [14]: qHTS RealTime-Glo MT Cell Viability Assay in HEK293 cells - 24 hour (AID 1224886). The gist of the method:
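Cells + reagent dispensed (600 cells/well, HEK293) → 5 h at 37 C/5% CO2 → 23 nL compound in DMSO pinned → 40 h at 37 C → luminescence read at 0, 8, 16, 24, 32, 40 h.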

Assay [15] in a line: qHTS RealTime-Glo MT Cell Viability Assay in HEK293 cells - 8 hour (AID 1224887). The gist of the method: as §1
Assay [16] can be described thus: A CellTox Green Cytotoxicity Assay to monitor cytotoxicity in HEK293 cells - 16 hour (AID 1224888). Note: nearly all actives have a fitted effect of over 35% in size. The gist of the method: as §2
Assay [17] in a line: qHTS assay to identify small molecule phospholipidosis (PLD) inducers (AID 1259344; active = well fitted curve in the direction sought with a large enough effect; an effect the other way counts as inactive or inconclusive). The gist of the method:
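Accumulated phospholipid, stained red by LipidTOX during 24 h compound treatment of HepG2 cells at 37 C, is quantified from images as pit number and intensity, normalised per cell using Hoechst-stained nuclei.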

The nature of assay [18]: qHTS assay to identify small molecule HDAC inhibitors (AID 1259364). Note: potency is the fitted concentration of half-maximal effect.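 Note: wild-type HCT-116 cells with endogenous class I/II HDAC activity; nearly all actives have a fitted effect of over 45% in size.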 The gist of the method:
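HCT-116 wt cells, 1,500/well, overnight attach. Compounds (DMSO) 2 h, 37 °C. HDAC-Glo I/II, 30 min RT. Luminescence.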

Assay [19] in a line: A CellTox Green Cytotoxicity Assay to monitor cytotoxicity in HepG2 cells - 32 hour (AID 1224883). Note: nearly all actives have a fitted effect of over 50% in size. Summed up: as §3
The target in assay [20] is Androgen receptor (Homo sapiens) (UniProt P10275). Kind of assay: qHTS assay to identify small molecule antagonists of the androgen receptor (AR) signaling pathway using the MDA cell line in the presence of 0.5 nM R1881 (AID 1259243). Note: nearly all actives have a fitted effect of over 50% in size. The gist of the method: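 Luminescence from an AR/GR-responsive MMTV-luciferase construct in MDA-kb2 breast carcinoma cells, read 30 min after ONE-Glo, following 16 hr co-treatment with compounds and 0.5 nM R1881.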

Records with an inconclusive call do not appear. Activity calls are given as the source filed them. Unless noted, calls come from the whole dose curve; as a rule, active = well fitted curve in the direction sought with a large enough effect in the repeat runs; inconclusive = weak or mixed curves; inactive = no such curve, though single readings can be large; an effect the other way counts as inactive or inconclusive.

Chain of Estrogen receptor (Homo sapiens) (P03372 whole entry, looked up): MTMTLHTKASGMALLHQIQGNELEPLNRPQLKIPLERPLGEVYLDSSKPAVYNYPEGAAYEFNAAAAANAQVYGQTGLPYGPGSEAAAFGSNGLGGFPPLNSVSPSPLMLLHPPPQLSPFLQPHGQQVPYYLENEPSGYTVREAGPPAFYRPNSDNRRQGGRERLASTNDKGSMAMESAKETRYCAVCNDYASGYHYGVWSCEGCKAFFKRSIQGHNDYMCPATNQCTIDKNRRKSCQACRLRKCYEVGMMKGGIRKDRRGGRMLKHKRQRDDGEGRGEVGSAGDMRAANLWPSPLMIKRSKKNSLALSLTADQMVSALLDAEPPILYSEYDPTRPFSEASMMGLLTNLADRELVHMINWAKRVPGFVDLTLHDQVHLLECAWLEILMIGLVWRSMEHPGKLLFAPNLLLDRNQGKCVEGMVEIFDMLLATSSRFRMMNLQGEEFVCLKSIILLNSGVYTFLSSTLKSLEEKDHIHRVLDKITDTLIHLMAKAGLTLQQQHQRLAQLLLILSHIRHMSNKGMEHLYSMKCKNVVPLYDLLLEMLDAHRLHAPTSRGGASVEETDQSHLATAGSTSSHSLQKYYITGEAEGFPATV
Chain of Androgen receptor (Homo sapiens) (P10275 whole entry, looked up): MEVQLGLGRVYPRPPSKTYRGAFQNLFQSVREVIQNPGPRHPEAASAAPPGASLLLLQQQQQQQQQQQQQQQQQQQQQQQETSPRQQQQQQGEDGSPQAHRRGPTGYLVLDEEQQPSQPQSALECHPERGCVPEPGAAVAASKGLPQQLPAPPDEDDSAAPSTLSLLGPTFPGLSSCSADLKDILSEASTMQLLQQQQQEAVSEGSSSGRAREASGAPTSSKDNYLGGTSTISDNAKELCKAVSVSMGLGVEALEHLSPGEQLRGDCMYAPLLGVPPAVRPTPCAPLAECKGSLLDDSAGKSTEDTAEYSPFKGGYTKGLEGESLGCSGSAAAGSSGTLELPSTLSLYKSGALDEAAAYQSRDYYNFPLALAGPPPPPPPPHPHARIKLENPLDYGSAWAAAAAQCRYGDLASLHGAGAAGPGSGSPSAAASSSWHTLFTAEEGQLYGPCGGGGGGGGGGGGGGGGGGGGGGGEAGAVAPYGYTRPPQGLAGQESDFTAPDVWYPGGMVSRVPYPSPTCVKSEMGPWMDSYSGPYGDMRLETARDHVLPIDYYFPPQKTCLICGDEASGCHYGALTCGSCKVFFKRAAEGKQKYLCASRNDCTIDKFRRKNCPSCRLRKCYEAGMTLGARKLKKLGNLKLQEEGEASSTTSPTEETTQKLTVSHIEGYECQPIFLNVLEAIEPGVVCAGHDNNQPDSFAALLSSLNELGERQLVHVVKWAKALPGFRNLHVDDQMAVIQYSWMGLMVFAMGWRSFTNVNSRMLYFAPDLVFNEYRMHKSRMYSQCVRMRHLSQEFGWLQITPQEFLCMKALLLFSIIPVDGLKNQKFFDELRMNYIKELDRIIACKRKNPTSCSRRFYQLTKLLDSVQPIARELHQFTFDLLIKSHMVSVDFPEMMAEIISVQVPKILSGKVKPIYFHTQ

With `CC#Cc1cc(C)nc(Nc2ccccc2)n1`, the call in [1], in assay [3], in assay [6], in [8] and in [11] was inactive. Moreover, the Potency entry in assay [2], in [4], in assay [5], in assay [7], in assay [9] and in [10] was “inactive” each time. The Potency entry in assay [12] and in assay [13] was “inactive” throughout.

In the case of `C=C(C)[C@H]1CN[C@H](C(=O)O)[C@H]1CC(=O)O`, the call in assay [1], in [3], in assay [6], in assay [8] and in assay [11] was inactive. Also, the Potency entry in [2], in assay [4], in assay [5], in assay [14], in assay [15] and in assay [16] was “inactive” throughout. The Potency entry in assay [7], in assay [9], in [10], in [17], in assay [12] and in [13] was “inactive” throughout.

With `CCOC(=O)Nc1cccc(OC(=O)Nc2ccccc2)c1`, the result in assay [1], in assay [3], in assay [6], in [8] and in assay [11] was inactive. In addition, the Potency entry in [2], in assay [4], in [5], in assay [14], in assay [15] and in assay [16] was “inactive” each time. In addition, the Potency entry in [7], in [9], in assay [10] and in assay [12] was “inactive” in each case. The Potency in assay [18] was 3.86 µM (active).

`C#CCOC(=O)/C=C(C)/C=C/CC(C)CCCC(C)C` (centres undefined): the outcome in assay [1], in [3], in assay [6], in assay [8] and in [11] was inactive. Also, the Potency result in assay [2], in [4], in assay [5], in [14], in [15] and in assay [16] was “inactive” each time. The Potency result in assay [7], in [9], in [10], in assay [18], in assay [12] and in [13] was “inactive” throughout.

As to `C=CCN1CC[C@]23CCCC[C@H]2[C@H]1Cc1ccc(O)cc13`, the result in assay [1], in assay [3], in assay [6], in assay [8] and in assay [11] was inactive. Moreover, the Potency entry in assay [2], in assay [4], in assay [5], in assay [14], in [15] and in assay [16] was “inactive” throughout. Further, the Potency entry in assay [7], in assay [9], in assay [17], in [18], in [12] and in assay [13] was “inactive” in each case.

With `CC(C)c1ccc(O)cc1`, the call in assay [1], in [3], in assay [6], in assay [8] and in [11] was inactive. In addition, the Potency entry in assay [2], in [4], in assay [5], in assay [14], in assay [15] and in [16] was “inactive” throughout. For the same compound, the Potency result in assay [7], in assay [9], in assay [18], in assay [12] and in assay [13] was “inactive” throughout.

In the case of `Clc1ccc(C(Cl)(Cl)Cl)cn1`, the result in assay [1], in assay [3], in assay [6], in [8] and in assay [11] was inactive. Besides, the Potency in [2] is 34.7 µM (active). Also, the Potency entry in assay [19], in assay [5], in assay [14], in [15], in assay [7] and in assay [9] was “inactive” throughout. The Potency entry in [20], in assay [10], in assay [18], in assay [12] and in assay [13] was “inactive” each time.

Regarding `C#CC(C)(C)O`, the call in assay [1], in [3], in assay [6], in assay [8] and in [11] was inactive. The Potency entry in assay [2], in assay [4], in [5], in assay [14], in assay [15] and in assay [16] was “inactive” in each case. The Potency entry in assay [7], in assay [9], in assay [18], in assay [12] and in [13] was “inactive” in each case.

As for `CON(C)C(=O)Nc1ccc(Br)cc1`, the outcome in [1], in assay [3], in assay [6], in [8] and in assay [11] was inactive. Further, the Potency entry in assay [2], in assay [4], in [5], in [14], in assay [15] and in assay [16] was “inactive” throughout. Besides, the Potency entry in assay [7], in assay [9] and in assay [12] was “inactive” each time. The Potency in assay [18] is 24.3 µM (active).
